Experimental data taken from PubChem BioAssay AID651820 (National Center for Advancing Translational Sciences (NCATS), 2012).
The campaign covered roughly 340,000 compounds. About 12,000 (3.5%) were called active. Another 18% or so got no clear call; they are omitted. This excerpt belongs to a sample that is enriched for actives. Unmarked numbers belong to inactive results. The call rests on the fitted dose curve; in most records, active means well fitted inhibition curve with a large enough effect; inconclusive means small, poorly fitted or top-dose-only effect, or another doubt; inactive means no such curve, though single readings can be large or run the other way.

Assay: qHTS Assay for Inhibitors of Hepatitis C Virus (HCV)
Settings: Huh7.5.1 HCVcc-Cre infection, luciferase reporter, 44 h; series mostly up to 41.8 µM; activity change, negative = inhibition: at the top concentration
From the text: Hepatitis C virus (HCV) infects about 200 million people in the world. Many infected people progress to chronic liver disease including cirrhosis with a risk of developing liver cancer. To date, there is no effective vaccine for hepatitis C. Current therapy based on interferon is only effective in about half of the patients and is associated with significant adverse effects. The fraction of people with HCV who can complete a successful treatment is estimated to be no more than 10 percent. Recent development of direct-acting antivirals against HCV, such as protease and polymerase inhibitors, is promising but still requires combination with peginterferon and ribavirin for maximal efficacy. In addition, these agents are associated with high rate of resistance and many have significant side effects. Due to the lack of a culture system for infectious HCV, the search for new HCV drugs has been greatly hampered. […] High-throughput screening (HTS) with an infectious HCV system would cover the complete spectrum of potentially druggable targets in all stages of HCV lifecycle, and would have more biological relevance than other cell-based assays. Moreover, targeting several key processes in the viral life cycle may not only increase antiviral efficacy; more importantly, it may also reduce the capacity of the virus to develop resistance to the compound. The goal of this project is to identify novel HCV inhibitors as new therapies for hepatitis C, using a highly sensitive and specific assay platform which is based on a HCV infectious cell culture system established in the laboratory and adapted for high-throughput HCV drug screen. NIH Chemical Genomics Center [NCGC] NIH Molecular Libraries Probe Centers Network [MLPCN] MLPCN Grant: MH095511 Assay Submitter (PI): Jake Liang, NIDDK
The assay will start with plating 1,000 cells/well in 3 µL volume and culture for 4 h. Then 23 nL of compounds from the library collection will be added to each well, followed by adding 2.5 µL of HCVcc-Cre virus (~ 0.5 moi) and further cultured for 44 h before the luciferase assay. A volume of 4.5 µL luciferase substrates will be added to each well and the plates will be incubated at room temperature for 15 min. and then read for 15 sec. for the luciferase activity
On the % scale 0 is the no-effect control and ±100 the full control effect.

| Compound | activity change, negative = inhibition | Potency |
| --- | --- | --- |
| C[C@H](CO)N1C[C@H](C)[C@@H](CN(C)C(=O)NC2CCCCC2)Oc2ccc(NC(=O)c3ccncc3)cc2C1=O | 15.1% | – |
| Cc1cn(COC/C=C/c2ccccc2)c(=O)[nH]c1=O | 12.5% | – |
| CC1(C)CC(=O)c2ccc(O)cc2O1 | -1.61% | – |
| CC(=O)c1c(C)[nH]c(C(=O)COC(=O)c2cccs2)c1C | 2.01% | – |
| Cc1ccc(S(=O)(=O)c2cc3c(=O)n4cccc(C)c4nc3n(CCc3ccccc3)c2=N)cc1C | 8.56% | – |
| Cc1nnc(NC(=O)Nc2ccc(Cl)c(Cl)c2)s1 | – | 14.1 µM (active) |
| Cc1ccc(S(=O)(=O)N2CC(O)C[C@H]2C(=O)OCC(=O)Nc2ccc(N3CCOCC3)cc2)cc1C (stereo not given in full) | -0.0858% | – |
| N#Cc1c2c(c(-c3ccccc3)[nH]c1=O)CCCC2 | -1.49% | – |
| CC(C#N)OC(=O)c1cccnc1SCC(=O)Nc1ccc2c(c1)OCO2 (stereo not given) | -12.6% | – |
| NC(=O)C1(Nc2ccc(-c3ccccc3)cc2)CCCC1 | -9.54% | – |
| CCCCNC(=O)CSc1nc2n[nH]c(C)c2c(=N)n1-c1cccc(Cl)c1C | – | 15.8 µM (active) |
| COc1ccccc1N(CC(=O)N/N=C(\C)c1ccccc1O)S(=O)(=O)c1ccc(C)cc1 | – | 10 µM (active) |
| O=C(COC(=O)c1ccc(F)c(S(=O)(=O)N2CCOCC2)c1)NCc1ccc2c(c1)OCO2 | -4.34% | – |
| CN(C)C(=O)CCc1ccc2c3c([nH]c2c1)[C@]1(CCC2CCCC2)[C@@H](C(=O)N2CCOCC2)C[C@H](CC(=O)NCc2ccco2)C(=O)N1CC3 | 11% [at 8.37 µM] | – |
| O=C(Nc1cccc2c1CCCC2)c1ccc(F)cc1 | -21.5% | – |
| O=C(NCC(c1ccco1)N1CCc2ccccc2C1)c1ccccc1Cl (stereo not given) | -11.9% | – |
| O=S(=O)(Nc1ccc2ccccc2c1)N1CCCCC1 | -21.3% | – |
| CCOc1cc(C(=O)Nc2ccc(S(=O)(=O)Nc3cnc4ccccc4n3)cc2)cc(OCC)c1OCC | 2.89% | – |
| CC[C@@H]1CCCCc2ccccc2[C@@H](C(=O)C[C@H](O)CC(C)=O)OC1=O | 14.1% | – |
| COc1cc2cc(C(=O)N/N=C/c3cccc(OC)c3OC)[nH]c2cc1OC | -14.6% | – |
| CCOc1ccc(NC(=O)Nc2cc(C)ccc2OC)cc1 | – | 11.2 µM (active) |
| Cc1ccccc1NC(=S)NNC(=O)c1cccc(Br)c1 | 20.4% | – |

| Compound | activity change, negative = inhibition | Potency |
| --- | --- | --- |
| CCc1ccc(C(=O)C(C)OC(=O)CN2C(=O)NC3(CCCC3)C2=O)cc1 (stereo not given) | 11.3% | – |
| Cc1c(NC(=O)C(C)Oc2cccc(Cl)c2)c(=O)n(-c2ccccc2)n1C (stereo not given) | 7.65% | – |
| O=C(Nc1nc(-c2ccncc2)cs1)C1COc2ccccc2O1 (stereo not given) | -28% | – |
| O=C(/C=C/c1ccccc1)c1ccoc1 | 3.26% | – |
| CCN(C[C@H]1N[C@@](Cc2ccccc2)(C(=O)OC)[C@H]2C(=O)N(Cc3ccccc3)C(=O)[C@@H]12)C(=O)c1ccc(C)cc1 | -2.26% | – |
| Nc1ccn(CC(=O)N2CCN(c3ccccn3)CC2)c(=O)n1 | 5% | – |
| Cn1c(=O)c(Sc2ccc(Cl)cc2)c(O)c2ccccc21 | 10.3% | – |
| Cc1ccc(OCCC(=O)Nc2ccc(S(=O)(=O)Nc3nccs3)cc2)cc1 | 8.18% | – |
| CC(C)(C)OC(=O)N1CCC(C(=O)Nc2cccc(C(=O)NCCc3ccccc3)c2)CC1 | – | 8.91 µM (active) |
| COC(=O)c1sc(NC(=O)c2csc3c2CCCC3)nc1C | – | 11.2 µM (active) |
| COc1ccc(C(C(=O)NC2CCCCC2)N(C(=O)c2snc(C(N)=O)c2N)c2ccccc2OC)cc1 (stereo not given) | 0.443% | – |
| CCN(CC)C(=O)c1nc[nH]c1C(=O)N(C)Cc1ccccc1 | 15.3% | – |
| Cc1ccc(C2=CSC3=NS(=O)(=O)CCN23)cc1C | 2.87% | – |
| Cc1cccc(NC(=O)Nc2ccc(OCc3ccccc3)cc2)n1 | -13.2% | – |
| CC(=O)Nc1ccc(NC(=O)C(C)OC(=O)c2ccccc2C(=O)c2ccc(Cl)c([N+](=O)[O-])c2)cc1 (stereo not given) | – | 11.2 µM (active) |
| CCC1(C)NC(=O)N(CC(=O)N2CCN(c3cccc(Cl)c3)CC2)C1=O (stereo not given) | 7.91% | – |
| CN(C)CCCN(C(=O)c1ccc(S(=O)(=O)N2CCCCCC2)cc1)c1nc2cc3c(cc2s1)OCCO3 | -25.6% | – |
| CCCCn1c(N)c(N(CC(C)C)C(=O)c2ccc(-n3c(C)ccc3C)cc2)c(=O)[nH]c1=O | -16.9% | – |
| COc1ccc(OCCCC(=O)OC(C)C(=O)Nc2ccccc2[N+](=O)[O-])cc1 (stereo not given) | 0.431% | – |
| C#CCOCCOCCOCCNc1nc(N2CCN(C(=O)[C@H](CCC(=O)O)n3cc(CN)nn3)CC2)nc(N2CCN(C(=O)[C@H](CCC(=O)O)n3cc(CN)nn3)CC2)n1 | 11.3% | – |
| COCCN(C(=O)CSCc1ccc(C)cc1)c1c(N)n(CC(C)C)c(=O)[nH]c1=O | -7.8% | – |
| CCCS(=O)(=O)N1CCC(CCOc2ccccc2)(C(=O)OCC)CC1 | -7.6% | – |

| Compound | activity change, negative = inhibition | Potency |
| --- | --- | --- |
| CCCNC(=O)c1ccc(Cl)c(Cl)c1 | -15.3% | – |
| CC(c1nnc(SCC(=O)Nc2sccc2C#N)n1-c1ccc(Cl)cc1)N(C)C (stereo not given) | – | 22.4 µM (active) |
| CCOC(=O)CSc1nnc(-c2cccc(Br)c2)o1 | 15.7% | – |
| Cc1ccc(Cl)cc1N1CCN(C(=O)c2cccc3c(=O)c(C)c(-c4ccccc4)oc23)CC1 | – | 10 µM (active) |
| CN(C)S(=O)(=O)c1cccc(NC(=O)Cc2ccsc2)c1 | -5.68% | – |
| COc1ccc(S(=O)(=O)N2C[C@H]3CON(C)[C@H]3C[C@H]2c2cccc(Br)c2)cc1 | 28% [at 8.37 µM] | – |
| CN(CC(=O)Nc1ccc(F)c(F)c1F)C(=O)C1CC(=O)N(C2CCCC2)C1 (stereo not given) | 8.33% | – |
| Cc1cc(C)nc(SCC(=O)c2ccc(Cl)cc2)n1 | – | 2.82 µM (active) |
| NS(=O)(=O)c1ccc(CCNC(=O)COC(=O)COc2cccc(C(F)(F)F)c2)cc1 | -0.623% | – |
| Cc1ccc(SCC(=O)Nc2ccc3c(c2)OCCO3)cc1 | 0.0256% | – |
| COc1cc2ccccc2cc1C(=O)N1CCOCC1 | -2.47% | – |
| O=C(Nc1ccccc1)Nc1nc2ccccc2s1 | -12.9% | – |
| CC1CC(=NNC(=O)C2COc3ccccc3O2)CC(C)(C)C1 (stereo not given) | -16.6% | – |
| CN(CC(=O)Nc1ccc(C(N)=O)cc1)S(=O)(=O)c1ccc2c(c1)OCCO2 | -10.4% | – |
| COCCCNC(=O)CC1C[C@H](C(=O)N2CCCCC2)[C@@]2(CCc3ccccc3)c3[nH]c4ccccc4c3CCN2C1=O (stereo not given in full) | 35.4% | – |
| FC(F)(F)c1cccc(Nc2ncnc3ccccc23)c1 | -26.2% | – |
| COc1cccc(/C=N/Nc2cc(C)nc(-c3ccccc3O)n2)c1O | – | 12.6 µM (active) |
| O=C1CC2(CCCC2)C(=O)N1CN1CCN(S(=O)(=O)c2ccc(F)cc2F)CC1 | -2.52% | – |
| CC(=O)Oc1ccc(-c2nc3c(C)cccc3c(=O)o2)cc1 | -18.5% | – |
| Cc1ccc2nc(-c3ccc(NC(=O)c4cccnc4)cc3)oc2c1 | – | 10 µM (active) |
| CCN(C(=O)CN1C(=O)/C(=C/c2ccc(F)cc2)SC1=S)C1CCS(=O)(=O)C1 (stereo not given) | 3.32% | – |
